Measurements reported in the supplement of paper PMC10849652.
About 7,900 targets were measured; listed, in parts, are those with a hit and a random draw of the rest. About 0.6% of all pairs of compound and target were hits.

Experiments:
Test in all cases: log2 fold change, soluble protein after heating vs DMSO (PISA); higher = thermal stabilisation; K562 cells, 10 uM, 30 min; active = over 0.2 and 3.5 SD of the protein, either way, in both replicates (recomputed)
[1] = compound: COC1=CC=C(C=C1)CN2C=CC3=C2C=C(C=C3)C(=O)NO
Procedure, shortened: (§1)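 K562 cells at 2×10^6 cells/mL were treated for 30 min with 10 μM compound, and aliquots were heated for 3 min over 48°C-58°C before pooling. Extraction used PBS with 0.5% NP-40 at 4°C, and soluble protein was the supernatant after 21,000xg for 90 min, measured by TMTpro 16plex LC-MS/MS with channel sums equalised. Thermal stability values, relative to control samples and from duplicates, are log2 fold changes.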

filanesib = compound: CON(C)C(=O)N1N=C(c2cc(F)ccc2F)S[C@@]1(CCCN)c1ccccc1 [filanesib]
Procedure, shortened: as §1

zotarolimus = compound: CO[C@H]1C[C@@H]2CC[C@@H](C)[C@@](O)(O2)C(=O)C(=O)N2CCCC[C@H]2C(=O)O[C@H]([C@H](C)C[C@@H]2CC[C@H](n3cnnn3)[C@H](OC)C2)CC(=O)[C@H](C)/C=C(\C)[C@@H](O)[C@@H](OC)C(=O)[C@H](C)C[C@H](C)/C=C/C=C/C=C/1C [zotarolimus]
Procedure, shortened: as §1

idasanutlin = compound: COc1cc(C(=O)O)ccc1NC(=O)[C@@H]1N[C@@H](CC(C)(C)C)[C@](C#N)(c2ccc(Cl)cc2F)[C@H]1c1cccc(Cl)c1F [idasanutlin]
Procedure, shortened: as §1

alisertib = compound: COc1cc(Nc2ncc3c(n2)-c2ccc(Cl)cc2C(c2c(F)cccc2OC)=NC3)ccc1C(=O)O [alisertib]
Procedure, shortened: as §1

[2] = compound: COc1cc2nc(-c3cc(F)ccc3O)nc(N[C@@H]3CNC[C@H]3C(C)(C)O)c2cc1OC
Procedure, shortened: as §1

gefitinib = compound: COc1cc2ncnc(Nc3ccc(F)c(Cl)c3)c2cc1OCCCN1CCOCC1 [gefitinib]
Procedure, shortened: as §1

[3] = compound: COc1cccc2cc(-c3nc([C@H]4CC[C@H](C(=O)O)CC4)n4ncnc(N)c34)[nH]c12
Procedure, shortened: as §1

lapatinib = compound: CS(=O)(=O)CCNCc1ccc(-c2ccc3ncnc(Nc4ccc(OCc5cccc(F)c5)c(Cl)c4)c3c2)o1 [lapatinib]
Procedure, shortened: as §1

pictilisib = compound: CS(=O)(=O)N1CCN(Cc2cc3nc(-c4cccc5[nH]ncc45)nc(N4CCOCC4)c3s2)CC1 [pictilisib]
Procedure, shortened: as §1

[4] = compound: CS(=O)(=O)c1ccc(-c2cnc(N)c(C(=O)Nc3ccccc3)n2)cc1
Procedure, shortened: as §1

crizotinib = compound: C[C@@H](Oc1cc(-c2cnn(C3CCNCC3)c2)cnc1N)c1c(Cl)ccc(F)c1Cl [crizotinib]
Procedure, shortened: as §1

[5] = compound: C[C@@H]1COCCN1C2=NC(=NC(=C2)C3(CC3)S(=O)(=O)C)C4=C5C=CNC5=CC=C4
Procedure, shortened: as §1

[6] = compound: C[C@H](C1=CC=C(C=C1)C(=O)NC2=C3C=CNC3=NC=C2)N
Procedure, shortened: as §1

duvelisib = compound: C[C@H](Nc1ncnc2nc[nH]c12)c1cc2cccc(Cl)c2c(=O)n1-c1ccccc1 [duvelisib]
Procedure, shortened: as §1

gandotinib = compound: Cc1cc(Nc2cc(CN3CCOCC3)c3nc(C)c(Cc4ccc(Cl)cc4F)n3n2)n[nH]1 [gandotinib]
Procedure, shortened: as §1

tozasertib = compound: Cc1cc(Nc2cc(N3CCN(C)CC3)nc(Sc3ccc(NC(=O)C4CC4)cc3)n2)n[nH]1 [tozasertib]
Procedure, shortened: as §1

[7] = compound: Cc1cc(SCc2sc(-c3ccc(C(F)(F)F)cc3)nc2C)ccc1OCC(=O)O
Procedure, shortened: as §1

doramapimod = compound: Cc1ccc(-n2nc(C(C)(C)C)cc2NC(=O)Nc2ccc(OCCN3CCOCC3)c3ccccc23)cc1 [doramapimod]
Procedure, shortened: as §1

ispinesib = compound: Cc1ccc(C(=O)N(CCCN)[C@@H](c2nc3cc(Cl)ccc3c(=O)n2Cc2ccccc2)C(C)C)cc1 [ispinesib]
Procedure, shortened: as §1

Measured: log2 fold change

SMARCAD1 isoform 2 (UniProt Q9H4L7)
Chain of UniProt Q9H4L7 (Q9H4L7 whole entry, looked up): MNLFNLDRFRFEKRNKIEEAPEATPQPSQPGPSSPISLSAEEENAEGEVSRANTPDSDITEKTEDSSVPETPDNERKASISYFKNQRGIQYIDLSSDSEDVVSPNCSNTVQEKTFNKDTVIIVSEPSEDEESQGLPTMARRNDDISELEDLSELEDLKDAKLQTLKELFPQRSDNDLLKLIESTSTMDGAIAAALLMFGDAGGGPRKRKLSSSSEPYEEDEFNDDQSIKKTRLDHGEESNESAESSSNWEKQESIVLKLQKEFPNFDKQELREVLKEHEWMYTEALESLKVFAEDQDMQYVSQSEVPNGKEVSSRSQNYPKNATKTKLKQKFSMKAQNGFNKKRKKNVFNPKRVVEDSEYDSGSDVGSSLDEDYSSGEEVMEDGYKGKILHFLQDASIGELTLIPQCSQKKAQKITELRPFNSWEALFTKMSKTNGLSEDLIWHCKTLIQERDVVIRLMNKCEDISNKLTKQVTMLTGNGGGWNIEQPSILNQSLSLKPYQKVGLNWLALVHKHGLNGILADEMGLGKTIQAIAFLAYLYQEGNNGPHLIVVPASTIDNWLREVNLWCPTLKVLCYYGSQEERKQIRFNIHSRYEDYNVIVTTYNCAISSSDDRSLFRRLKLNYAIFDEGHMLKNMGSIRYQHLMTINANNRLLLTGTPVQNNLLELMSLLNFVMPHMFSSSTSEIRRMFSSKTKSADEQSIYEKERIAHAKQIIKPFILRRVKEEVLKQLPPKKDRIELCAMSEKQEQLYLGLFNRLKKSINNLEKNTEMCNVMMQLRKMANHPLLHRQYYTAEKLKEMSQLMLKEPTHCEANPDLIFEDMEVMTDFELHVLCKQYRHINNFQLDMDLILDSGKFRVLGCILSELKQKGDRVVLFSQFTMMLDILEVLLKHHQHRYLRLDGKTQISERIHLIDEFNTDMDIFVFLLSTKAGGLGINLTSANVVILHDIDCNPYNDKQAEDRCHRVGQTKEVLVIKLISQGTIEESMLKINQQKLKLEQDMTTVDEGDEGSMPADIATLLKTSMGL
inactive: [1] 0.027 | filanesib -0.098 | zotarolimus 0.028 | idasanutlin -0.073 | alisertib -0.026 | [2] 0.06 | gefitinib -0.062 | [3] -0.004 | lapatinib 0.026 | pictilisib 0.07 | [4] 0.029 | crizotinib -0.112 | [5] 0.088 | [6] -0.054 | duvelisib 0.081 | gandotinib -0.042 | tozasertib 0.059 | [7] 0.15 | doramapimod -0.058 | ispinesib 0

SLK isoform 2 (UniProt Q9H2G2)
inactive: [1] 0.001 | filanesib 0.042 | zotarolimus -0.007 | idasanutlin -0.008 | alisertib -0.045 | [2] -0.103 | gefitinib 0.025 | [3] -0.079 | lapatinib -0.193 | [4] 0.016 | crizotinib -0.068 | [5] 0.07 | [6] 0.014 | duvelisib 0.072 | gandotinib 0.102 | tozasertib -0.225 | [7] 0.052 | doramapimod -0.118 | ispinesib 0.021
active: pictilisib 0.212

TIPRL (UniProt O75663)
Chain of UniProt O75663 (O75663 whole entry, looked up): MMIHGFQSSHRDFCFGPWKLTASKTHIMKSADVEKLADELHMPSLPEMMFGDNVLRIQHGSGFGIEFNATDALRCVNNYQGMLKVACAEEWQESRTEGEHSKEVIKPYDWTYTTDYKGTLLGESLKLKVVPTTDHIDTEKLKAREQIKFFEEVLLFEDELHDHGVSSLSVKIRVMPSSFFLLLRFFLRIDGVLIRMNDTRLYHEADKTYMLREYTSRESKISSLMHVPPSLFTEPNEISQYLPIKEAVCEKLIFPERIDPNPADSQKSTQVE
inactive: [1] 0.011 | filanesib -0.063 | zotarolimus -0.013 | idasanutlin -0.104 | alisertib 0.014 | [2] 0.043 | gefitinib -0.034 | [3] -0.009 | lapatinib -0.009 | pictilisib 0.034 | [4] 0.065 | crizotinib -0.167 | [5] 0.143 | [6] -0.023 | duvelisib -0.016 | gandotinib -0.159 | tozasertib -0.011 | [7] 0.065 | doramapimod -0.034 | ispinesib -0.055

SMPD4 isoform 4 (UniProt Q9NXE4)
Chain of UniProt Q9NXE4 (Q9NXE4 whole entry, looked up): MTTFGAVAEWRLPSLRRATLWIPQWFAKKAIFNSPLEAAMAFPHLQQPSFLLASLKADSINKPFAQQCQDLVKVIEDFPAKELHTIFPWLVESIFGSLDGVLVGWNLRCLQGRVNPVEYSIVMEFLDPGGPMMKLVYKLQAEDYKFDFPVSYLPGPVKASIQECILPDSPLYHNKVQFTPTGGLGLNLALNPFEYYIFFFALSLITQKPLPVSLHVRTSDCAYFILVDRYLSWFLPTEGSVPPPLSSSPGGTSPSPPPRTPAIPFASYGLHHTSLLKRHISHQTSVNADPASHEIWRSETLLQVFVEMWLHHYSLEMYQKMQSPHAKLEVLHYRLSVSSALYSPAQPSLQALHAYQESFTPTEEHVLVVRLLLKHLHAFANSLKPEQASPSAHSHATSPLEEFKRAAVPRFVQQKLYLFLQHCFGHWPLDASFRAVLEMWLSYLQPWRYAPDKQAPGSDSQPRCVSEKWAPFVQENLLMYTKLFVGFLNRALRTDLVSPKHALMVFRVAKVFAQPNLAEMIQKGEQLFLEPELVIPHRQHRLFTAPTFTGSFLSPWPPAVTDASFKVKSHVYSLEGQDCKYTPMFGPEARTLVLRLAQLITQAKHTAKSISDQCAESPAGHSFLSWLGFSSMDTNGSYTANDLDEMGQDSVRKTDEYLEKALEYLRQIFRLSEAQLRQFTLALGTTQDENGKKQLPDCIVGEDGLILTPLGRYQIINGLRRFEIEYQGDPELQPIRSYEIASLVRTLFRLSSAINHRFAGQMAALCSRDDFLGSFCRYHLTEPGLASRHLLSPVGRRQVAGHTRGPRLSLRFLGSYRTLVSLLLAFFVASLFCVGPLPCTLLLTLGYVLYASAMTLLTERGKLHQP
inactive: [1] 0.051 | filanesib -0.223 | zotarolimus 0.011 | idasanutlin -0.049 | alisertib 0.145 | [2] -0.109 | gefitinib 0.02 | [3] -0.043 | lapatinib -0.013 | pictilisib -0.034 | [4] -0.026 | crizotinib -0.215 | [5] 0.005 | [6] 0.01 | duvelisib 0.091 | gandotinib -0.133 | tozasertib -0.086 | [7] 0.025 | doramapimod 0.002 | ispinesib -0.255

TFB2M (UniProt Q9H5Q4)
Chain of UniProt Q9H5Q4 (Q9H5Q4 whole entry, looked up): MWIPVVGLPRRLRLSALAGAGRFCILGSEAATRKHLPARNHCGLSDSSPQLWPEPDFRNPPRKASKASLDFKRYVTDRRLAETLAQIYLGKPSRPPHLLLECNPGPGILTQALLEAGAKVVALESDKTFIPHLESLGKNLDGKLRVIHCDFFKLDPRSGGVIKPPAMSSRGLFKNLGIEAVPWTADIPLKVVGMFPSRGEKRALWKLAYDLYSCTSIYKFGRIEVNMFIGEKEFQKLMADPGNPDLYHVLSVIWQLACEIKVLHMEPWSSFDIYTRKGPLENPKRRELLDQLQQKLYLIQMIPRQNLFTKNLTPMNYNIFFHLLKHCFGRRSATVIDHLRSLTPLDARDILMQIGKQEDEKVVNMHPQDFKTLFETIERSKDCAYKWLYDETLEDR
inactive: [1] -0.044 | filanesib -0.074 | zotarolimus -0.001 | idasanutlin -0.055 | alisertib 0.011 | [2] 0.006 | gefitinib 0.002 | [3] 0.037 | lapatinib -0.001 | pictilisib -0.021 | [4] -0.013 | crizotinib -0.06 | [5] 0.096 | [6] 0.025 | duvelisib 0.049 | gandotinib -0.19 | tozasertib 0.013 | [7] 0.033 | doramapimod -0.024 | ispinesib -0.044

TIMM29 (UniProt Q9BSF4)
inactive: [1] -0.141 | filanesib 0.041 | zotarolimus -0.058 | idasanutlin -0.096 | alisertib 0.01 | [2] 0.021 | gefitinib 0.039 | [3] 0.073 | lapatinib 0.014 | pictilisib 0.051 | [4] 0.044 | crizotinib 0.08 | [5] 0.065 | [6] -0.033 | duvelisib -0.015 | gandotinib -0.014 | tozasertib 0.012 | [7] 0.02 | doramapimod 0.185 | ispinesib 0.033

TBC1D23 (UniProt Q9NUY8)
Chain of UniProt Q9NUY8 (Q9NUY8 whole entry, looked up): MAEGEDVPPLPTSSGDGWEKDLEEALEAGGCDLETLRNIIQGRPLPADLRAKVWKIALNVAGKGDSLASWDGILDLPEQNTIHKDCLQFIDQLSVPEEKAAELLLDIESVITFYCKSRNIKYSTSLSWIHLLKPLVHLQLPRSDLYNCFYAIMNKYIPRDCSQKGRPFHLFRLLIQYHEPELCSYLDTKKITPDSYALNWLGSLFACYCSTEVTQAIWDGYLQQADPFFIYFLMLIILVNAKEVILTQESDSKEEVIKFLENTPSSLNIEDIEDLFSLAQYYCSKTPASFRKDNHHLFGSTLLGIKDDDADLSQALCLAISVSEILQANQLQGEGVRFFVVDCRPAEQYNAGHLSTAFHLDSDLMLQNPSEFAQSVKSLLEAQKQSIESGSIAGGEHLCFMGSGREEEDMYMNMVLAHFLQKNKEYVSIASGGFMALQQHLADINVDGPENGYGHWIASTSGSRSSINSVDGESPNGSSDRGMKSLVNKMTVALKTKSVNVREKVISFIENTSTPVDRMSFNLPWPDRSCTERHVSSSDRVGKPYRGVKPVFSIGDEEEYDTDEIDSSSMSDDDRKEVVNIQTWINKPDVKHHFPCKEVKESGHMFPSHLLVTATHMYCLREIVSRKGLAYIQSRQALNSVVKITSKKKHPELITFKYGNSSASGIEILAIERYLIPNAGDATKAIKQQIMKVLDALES
inactive: [1] 0.07 | filanesib -0.184 | zotarolimus -0.002 | idasanutlin 0.068 | alisertib 0.023 | [2] -0.19 | gefitinib -0.058 | [3] 0.021 | lapatinib -0.053 | pictilisib -0.067 | [4] -0.026 | crizotinib -0.019 | [5] 0.022 | [6] 0 | duvelisib 0.002 | gandotinib -0.205 | tozasertib -0.042 | [7] 0.028 | doramapimod -0.027
active: ispinesib -0.48

SPR (UniProt P35270)
Chain of UniProt P35270 (P35270 whole entry, looked up): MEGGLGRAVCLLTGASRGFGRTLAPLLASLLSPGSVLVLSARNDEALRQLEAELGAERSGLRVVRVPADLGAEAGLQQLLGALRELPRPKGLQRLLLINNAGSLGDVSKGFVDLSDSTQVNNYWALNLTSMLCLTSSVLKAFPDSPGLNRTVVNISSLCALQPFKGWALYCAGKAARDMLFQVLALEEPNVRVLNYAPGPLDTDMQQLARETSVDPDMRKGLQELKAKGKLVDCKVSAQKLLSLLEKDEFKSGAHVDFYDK
inactive: filanesib -0.087 | zotarolimus 0 | idasanutlin -0.225 | alisertib -0.051 | [2] -0.039 | gefitinib -0.008 | [3] 0.021 | lapatinib -0.031 | [4] -0.006 | crizotinib 0.125 | [5] 0.058 | [6] -0.059 | duvelisib 0.109 | gandotinib 0.288 | tozasertib 0.154 | [7] -0.025 | doramapimod -0.05 | ispinesib -0.103
active: [1] 0.794 | pictilisib 0.681

TBC1D15 isoform 3 (UniProt Q8TC07)
inactive: [1] -0.063 | filanesib 0 | zotarolimus 0.039 | idasanutlin -0.058 | alisertib -0.052 | [2] -0.065 | gefitinib 0.015 | [3] -0.06 | lapatinib 0.032 | pictilisib -0.009 | [4] -0.012 | crizotinib -0.275 | [5] -0.032 | [6] 0.036 | duvelisib -0.031 | gandotinib -0.191 | tozasertib 0.061 | [7] 0.064 | doramapimod 0.017 | ispinesib -0.154

SNX6 (UniProt Q9UNH7)
inactive: [1] -0.036 | filanesib -0.187 | zotarolimus 0.02 | idasanutlin -0.01 | alisertib -0.035 | [2] -0.109 | gefitinib -0.123 | [3] 0.004 | lapatinib -0.055 | pictilisib -0.252 | [4] -0.169 | crizotinib -0.323 | [5] -0.014 | [6] -0.033 | duvelisib -0.277 | tozasertib -0.118 | [7] 0.061 | doramapimod -0.036 | ispinesib -0.281
active: gandotinib -0.5

SURF2 (UniProt Q15527)
Chain of UniProt Q15527 (Q15527 whole entry, looked up): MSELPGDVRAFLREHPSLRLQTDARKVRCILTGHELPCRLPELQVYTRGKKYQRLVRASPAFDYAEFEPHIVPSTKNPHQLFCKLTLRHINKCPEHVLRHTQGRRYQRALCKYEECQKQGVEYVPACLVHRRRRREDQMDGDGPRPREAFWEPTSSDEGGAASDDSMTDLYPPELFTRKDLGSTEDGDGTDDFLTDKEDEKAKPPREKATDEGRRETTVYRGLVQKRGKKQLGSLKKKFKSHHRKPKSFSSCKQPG
inactive: [1] 0.038 | filanesib 0.014 | zotarolimus 0.055 | idasanutlin 0.054 | alisertib -0.133 | [2] 0.023 | gefitinib 0.028 | [3] -0.034 | lapatinib 0.006 | pictilisib -0.07 | [4] -0.009 | crizotinib 0.084 | [5] -0.02 | [6] -0.118 | duvelisib 0.018 | gandotinib 0 | tozasertib -0.01 | [7] 0.04 | doramapimod -0.068 | ispinesib 0.038

SOAT1 (UniProt P35610)
inactive: [1] 0 | filanesib -0.1 | idasanutlin -0.184 | alisertib -0.02 | [2] -0.118 | gefitinib 0.137 | [3] 0.045 | lapatinib 0.068 | pictilisib 0.067 | [4] 0.066 | crizotinib 0.139 | [5] 0.094 | [6] -0.018 | duvelisib 0.069 | gandotinib 0.079 | tozasertib -0.021 | [7] -0.026 | ispinesib 0.158
active: zotarolimus 0.363 | doramapimod 0.448

SNX12 isoform 1 (UniProt Q9UMY4)
Chain of UniProt Q9UMY4 (Q9UMY4 whole entry, looked up): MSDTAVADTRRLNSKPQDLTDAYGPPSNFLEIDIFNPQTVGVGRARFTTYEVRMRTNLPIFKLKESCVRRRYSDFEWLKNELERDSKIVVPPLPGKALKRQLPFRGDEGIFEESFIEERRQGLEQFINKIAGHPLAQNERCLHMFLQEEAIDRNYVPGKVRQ
inactive: [1] -0.029 | filanesib -0.027 | zotarolimus -0.007 | idasanutlin 0.039 | alisertib 0.005 | [2] -0.008 | gefitinib 0.035 | [3] 0.09 | lapatinib -0.006 | pictilisib -0.002 | [4] 0.004 | crizotinib -0.055 | [5] 0.081 | [6] 0.007 | duvelisib -0.162 | gandotinib -0.204 | tozasertib 0.021 | [7] 0.044 | doramapimod -0.036 | ispinesib -0.097

TIMM13 (UniProt Q9Y5L4)
inactive: [1] 0.206 | filanesib -0.091 | zotarolimus 0.042 | idasanutlin -0.043 | alisertib -0.006 | gefitinib -0.002 | [3] -0.01 | lapatinib 0.027 | pictilisib -0.056 | [4] -0.047 | crizotinib 0.051 | [5] 0.151 | [6] -0.115 | duvelisib 0.079 | gandotinib -0.002 | tozasertib 0.038 | [7] 0.006 | doramapimod 0.039 | ispinesib 0.12
active: [2] -0.3

STK11IP (UniProt Q8N1F8)
Chain of UniProt Q8N1F8 (Q8N1F8 whole entry, looked up): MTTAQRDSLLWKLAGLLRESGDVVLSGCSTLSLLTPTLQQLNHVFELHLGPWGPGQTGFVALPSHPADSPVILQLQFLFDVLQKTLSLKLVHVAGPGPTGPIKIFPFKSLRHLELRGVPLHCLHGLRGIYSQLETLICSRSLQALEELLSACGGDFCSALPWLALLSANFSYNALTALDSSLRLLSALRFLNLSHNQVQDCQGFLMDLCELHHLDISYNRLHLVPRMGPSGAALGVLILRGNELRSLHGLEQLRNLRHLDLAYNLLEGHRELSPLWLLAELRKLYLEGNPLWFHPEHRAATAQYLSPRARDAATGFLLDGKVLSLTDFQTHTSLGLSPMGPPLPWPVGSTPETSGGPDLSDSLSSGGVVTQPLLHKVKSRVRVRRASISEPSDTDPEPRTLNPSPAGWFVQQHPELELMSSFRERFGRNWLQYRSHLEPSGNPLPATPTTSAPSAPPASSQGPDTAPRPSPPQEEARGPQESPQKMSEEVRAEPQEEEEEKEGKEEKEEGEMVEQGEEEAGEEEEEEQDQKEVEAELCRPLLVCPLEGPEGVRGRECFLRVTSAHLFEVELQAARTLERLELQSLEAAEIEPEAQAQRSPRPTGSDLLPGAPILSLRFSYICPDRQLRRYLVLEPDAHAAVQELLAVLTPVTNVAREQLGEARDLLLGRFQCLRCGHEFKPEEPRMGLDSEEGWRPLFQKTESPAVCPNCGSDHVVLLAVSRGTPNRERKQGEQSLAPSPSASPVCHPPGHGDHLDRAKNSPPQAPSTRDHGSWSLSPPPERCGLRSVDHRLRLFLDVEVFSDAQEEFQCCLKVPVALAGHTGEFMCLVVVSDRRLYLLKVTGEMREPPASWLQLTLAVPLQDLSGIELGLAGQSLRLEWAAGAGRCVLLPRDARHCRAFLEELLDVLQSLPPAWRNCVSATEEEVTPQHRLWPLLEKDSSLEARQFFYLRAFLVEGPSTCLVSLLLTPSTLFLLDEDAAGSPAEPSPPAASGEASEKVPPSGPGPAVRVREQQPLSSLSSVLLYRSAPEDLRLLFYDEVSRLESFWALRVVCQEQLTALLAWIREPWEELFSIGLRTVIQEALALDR
inactive: [1] -0.029 | filanesib 0.042 | zotarolimus 0.195 | idasanutlin 0.044 | alisertib -0.131 | [2] -0.172 | gefitinib -0.072 | [3] -0.139 | lapatinib -0.088 | pictilisib 0.117 | [4] -0.21 | [5] -0.078 | [6] -0.124 | duvelisib -0.089 | gandotinib -0.002 | tozasertib -0.042 | [7] 0.021 | doramapimod 0.006
active: crizotinib -0.869

SRSF6 (UniProt Q13247)
inactive: [1] -0.209 | filanesib 0.218 | zotarolimus -0.118 | idasanutlin 0.375 | alisertib -0.105 | [2] -0.134 | gefitinib 0.033 | [3] -0.032 | lapatinib 0.163 | pictilisib -0.473 | [4] -0.021 | crizotinib -0.09 | [5] -0.195 | [6] 0.03 | duvelisib -0.085 | gandotinib -0.043 | tozasertib -0.08 | [7] 0.059 | doramapimod -0.047
